# Results as given in PubChem BioAssay (EPA / NIEHS).
# The source made the active and inactive calls. How the source made its calls: active means hit-call score of the fitted dose curve at least 0.9, where 1 is the maximum; inactive means score below 0.9.
# Read-out: Cytochrome P450 4A22 (Homo sapiens) (UniProt Q5TCH4)
# Assay: LTEA_HepaRG_CYP4A22: Life Technologies and Expression Analysis (LTEA) Assay for Cytochrome P450 4A22 (CYP4A22) using HepaRG (AID 2283495)
# Settings: mRNA level, 48 h; actives raise or lower the signal
# Description: LTEA_HepaRG is a cell based, multiplexed-readout assay that uses HepaRG, a human liver cell line, with measurements taken at 48 hours after chemical dosing on a 96-well plate.LTEA_HepaRG_CYP4A22 is one of 102 assay component(s) measured in the LTEA HepaRG cell culture assay. It is a marker of NR mediated metabolism.Data from the assay component LTEA_HepaRG_CYP4A22 was analyzed into 1 endpoint. This assay endpoint, LTEA_HepaRG_CYP4A22, was analyzed with bidirectional fitting relative to DMSO as the negative control and baseline of activity. Using a type of inducible reporter, measures of mRNA induction for gain or loss-of-signal activity can be used to understand regulation of transcription factor activity. To generalize the intended target to other relatable targets, this assay endpoint is annotated to the cyp intended target family, where the subfamily is xenobiotic metabolism.
# A total of 1060 chemcials from the ToxCast library were tested in eight-point concentration-response experiments. Cell culture and cytotoxicity assays were conducted at Thermo Fisher Scientific's Custom Services facility (Madison, WI). A single lot of human HepaRG cells (Thermo Fisher Scientific, Frederick, MD) was used for the cell culture experiments. 96-well format collagen type I coated plates of human HepaRG cells were prepared using established methods. Briefly, cryopreserved HepaRG cells were thawed, plated at a density of approximately 100,000 cells/well in HepaRG Thaw, Plate, and General Purpose media (HPRG770, Thermo Fisher Scientific), and incubated for 48 hours. 0.5% DMSO was selected as vehicle control to balance the requisite need of DMSO in HepaRG cultures to maintain differentiation (for example, baseline metabolism, proportions of hepatocytes vs. cholangiocytes), while enabling further hepatic receptor pathway activation (for example, PXR and CAR) in response to chemical exposure. 48 hours after plating, the culture medium was replaced with HepaRG Serum-Free Incudtion Media. Cells were exposed to each test chemical in duplicate and maintained in CO2 incubators for another 48 hours. Chemical plates were thawed to room temperature and 200x concentrations of treatment groups were prepared. 8-point conentration-reponse curves were made with the highest exposure at 100 uM, followed by half-log dilutions, all in 0.5% DMSO. Each test plate contained variouse controls, induction positive controls (1mM phenobarbital), cytotoxicity positive controls ([…] aflatoxin B1), vehicle controls (0.5% DMSO), and total lysis controls (0.5% DMSO). Cell morphology images were taken using an Essen IncuCyte FLR automated microscope, with six 96-well plates imaged in about 24 minutes. Images were captured and exported and JPEG files. Spent culture media was transfered to black-well plates for the LDH assay, and remaining media was sorted at -80 C for later use. Cells were treated with RLT buffer and frozen until shipped for gene expression analysis. Total RNA was isolated from the cell suspension in 75 uL of Buffer RLT (Qiagen, Germantown, MD 20874) by Quintiles/Expression Analysis (Durham, NC) using a custom isolation procedure. Total RNA from each plate well was transferred to a preamplification plate. Fluidigm's 96.96 Dynamic ArrayTM (Fluidigm, Amsterdam, the Netherlands) technology was used for gene expression analyses by quantitative reverse transcription polymerase chain reaction (qRT-PCR, performed by Quintiles/Expression Analysis, Durham, NC)89. Standard TaqManTM Assays (Applied Biosystems/ThermoFisher Scientific, Foster City, CA) were used to assess the expression of 93 genes selected based on their selectivity and sensitivity to important hepatic receptors known to be modulated by environmental chemicals; importance in human hepatocyte functionality; and hepatotoxicity. […]
Structure (SMILES),outcome,AC50
N#Cc1cccnc1,inactive,–
COc1ccccc1N,inactive,–
O=C(N[C@H]1CN2CCC1CC2)c1ccc2c(c1)OCCO2,inactive,–
CC(C)(C)c1ccccc1O,inactive,–
OCCN(CCO)CCO,inactive,–
CC(C)O.CC(C)O.OCCN(CCO)CCO.OCCN(CCO)CCO.[Ti],inactive,–
Cc1cc(C)cc(C)c1,inactive,–
Clc1cccc(Cl)c1,inactive,–
Oc1cc(Cl)c(Cl)cc1Cl,inactive,–
Clc1cccc(Cl)c1Cl,inactive,–
CCCCCCCCCCCCc1cccc(S(=O)(=O)O)c1,–,25.6 µM (active)
O=C(O)C1(c2ccc3c(c2)OC[C@H](Cc2ccc(-c4ccccc4)cc2)[C@H]3O)CCCC1,inactive,–
